TDP1 cell CPT: DT40-hTDP1 cell growth loss with CPT. actives 12% (n = 420,000). chicken DT40 Tdp1-/-;hTDP1 cells + 20 nM CPT, ATP luminescence, 48 h. Potency, µM (series often up to 46.2 µM), for inactives: top-dose activity change, negative = growth inhibition, usual class: inhibitors; also: % is scaled to controls: 0 for no effect and ±100 for the full control effect; nearly all actives have a fitted effect of over 55% in size
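Cell growth measured by CellTiter-Glo luminescence after a minimum 48 h, 37 C compound exposure with 20 nM CPT in Tdp1-knockout DT40 cells stably expressing hTDP1, seeded 400/well; qHTS titration format.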
TDP1 inh: inhibitors of human tyrosyl-DNA phosphodiesterase TDP1; recombinant TDP1, AlphaScreen DNA substrate cleavage; Potency, µM (series often up to 130 µM), inactives show top-dose activity change, negative = inhibition, most hits filed as inhibitors; Q9NUW8; AID 485290; actives 0.28% (n = 350,000); also: % is scaled to controls: 0 for no effect and ±100 for the full control effect; nearly all actives have a fitted effect of over 40% in size
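AlphaScreen read-out: signal falls as enzyme removes the 3' tyrosine-FITC from a 5'-biotinylated DNA oligo (15 nM, 5 min, RT). Enzyme was E. coli-made recombinant Tdp1 at 1 nM, exposed to compound for 15 min beforehand; beads 10 ug/ml, 10 min.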
TDP1 cell noCPT: qHTS for Inhibitors of human tyrosyl-DNA phosphodiesterase 1 (TDP1): qHTS in cells in absence of CPT; actives 15% (n = 420,000); AID 686978, 2013; Potency, µM (series often up to 46.2 µM), without a hit: top-dose activity change, negative = growth inhibition, usual class: inhibitors; DT40 Tdp1-/- hTDP1 cells, no CPT, ATP luminescence, 48 h; also: % is scaled to controls: 0 for no effect and ±100 for the full control effect; nearly all actives have a fitted effect of over 55% in size
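Camptothecin absent (DMSO only). Human TDP1-complemented DT40 knockout cells, 400 cells/well, 37 °C for minimum 48 hr; ATP measured via CellTiter-Glo, 30 min dark incubation, luminescence.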
ClpP mod: qHTS Assay for Activators of ClpP; purified B. subtilis ClpP, FRET peptide cleavage, 20 min; ATP-dependent Clp protease proteolytic subunit (Bacillus subtilis (strain 168)), P80244; actives 1.9% (n = 340,000); Potency, µM (top dose mostly 57.5 µM), for the others: at the top dose activity change, negative = active; active = well fitted falling curve with a large enough effect; inconclusive = small, poorly fitted or top-dose-only effect; inactive = no such curve, though single readings can be large or run the other way; also: the source files actives as falling curves though it sought activators and does not explain the sign; nearly all actives have a fitted effect of over 65% in size
Target sequence (P80244 whole entry, looked up): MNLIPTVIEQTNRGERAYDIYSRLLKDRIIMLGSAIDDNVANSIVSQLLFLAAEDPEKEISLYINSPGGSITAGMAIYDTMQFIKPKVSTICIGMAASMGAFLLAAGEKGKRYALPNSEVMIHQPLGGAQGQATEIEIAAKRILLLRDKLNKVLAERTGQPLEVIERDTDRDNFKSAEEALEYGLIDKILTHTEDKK
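Buffer: 100 mM Tris/HCl pH8, 100 mM KCl, 0.05% low protease BSA, 2.5% glycerol, 0.01% Tween-20. ClpP 10 microg/mL final; 20 min RT; delta FRET normalized to ADEP and DMSO controls.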
The depositor's hits bear a star; ? = inconclusive; / = not tested or not shown; [ ] = remark or other dose. A selection: hits, their analogues and other compounds. The true share with any hit is near 17%. Unless noted, calls follow the shape of the dose curve; as a rule, active = well fitted curve in the direction sought with a large enough effect; inconclusive = small, poorly fitted or top-dose-only effect, or another doubt; inactive = no such curve, though single readings can be large; an effect the other way counts as inactive or inconclusive. Potency is read from the fitted curve at half-maximal effect.

SMILES	TDP1 cell CPT	TDP1 inh	TDP1 cell noCPT	ClpP mod
CCCCN(C=O)c1c(CC)nc2c(OCc3ccc(Cl)cc3Cl)cccn12	21µM*	/	9.2µM*	1%
O=C(O)c1ccc(Nc2nc(-c3ccccc3)c3ccccc3n2)cc1	16%	-1%	-4%	/
CC(C)(C)c1ccc(C(=O)N2CCC2(C)C(=O)Nc2cccc(C#N)c2)cc1 (stereo not drawn)	16µM*	/	16µM*	-2%
CCCCOc1ccc(C(=O)NCC(=O)NC2CCC(C)CC2)cc1 (stereo not drawn)	3%	-3%	-13%	0%
Cc1csc(=O)n1CCC(=O)NCc1ccc(F)cc1	-4%	1%	19%	-1%
CC(C)Cn1cc(C(=O)NCC2CCCO2)c2c3ccccc3n(C)c2c1=O (stereo not drawn)	-27%	4%	-28%	16µM*
Cc1ccc2nc(-c3ccncc3)cc(-c3ccccc3)c2c1	?	2%	?	?
O=C(Nc1c(Cl)cccc1Cl)c1cc(-c2cccc(O)c2)on1	?	3%	?	0%
COc1ccc(-c2coc3c(C(=O)NCc4ccc(C(F)(F)F)cc4)cccc23)c(C)c1	?	/	-94%	-24%
CCCC(=O)N1CCC1(C)C(=O)Nc1ccc2scnc2c1 (stereo not drawn)	-5%	/	-19%	1%
CCN1CCN(c2ccc(S(=O)(=O)N3CCOCC3)cc2NC(=O)c2cc(Cl)nc3ccccc23)CC1	?	-2%	16µM*	-4%
CC(C)c1ccc(O)c(NC(=S)NC(=O)c2ccc3c(c2)OCO3)c1	13µM*	10%	15µM*	1%
Cc1ccccc1OCC(O)CN(CCO)Cc1ccccc1 (stereo not drawn)	-4%	2%	-9%	/
CN(C)c1nc(NNC(=O)c2ccccc2)nc(N(C)C)n1	0%	/	0%	-3%
Cc1ccc(NC(=O)C(=O)NCC(c2cccnc2)N2CCN(Cc3ccccc3)CC2)cc1C (stereo not drawn)	16µM*	6%	16µM*	-2%
CC(C)n1c(-c2ccco2)csc1=Nc1cccnc1	11µM*	6%	?	-2%
CNC(=O)c1nnsc1S(=O)(=O)c1ccc(Cl)cc1	0.73µM*	5%	1.5µM*	/
CC[n+]1c(C=C2C=C(C)OC(C)=C2)sc2ccccc21	0.0052µM*	6%	0.033µM*	/
COCCNC(=O)NC1(C(F)(F)F)Oc2ccc(Cl)cc2O1 (stereo not drawn)	18µM*	-14%	13µM*	0%
COc1ccc(F)cc1S(=O)(=O)Nc1ccc(C)cc1	-3%	0%	23µM*	?
CC(C)(C)c1ccc(C(=O)NNc2cc(N3CCCCC3)nc(N3CCCCC3)n2)cc1	26µM*	6%	?	-2%
Cc1cc(NC(=O)CN2CCC(C)CC2)no1	-9%	-3%	-13%	-3%
COc1ccc(Cl)cc1Nc1cc(C)nc2nc(-c3ccccc3C)nn12	6%	2%	-5%	?
CC(C)NC(=S)N/N=C1\CCCCc2ccccc21	?	5%	21µM*	-1%
COC(=O)C1CC(O)C(O)C(O)C1 (stereo not drawn)	-3%	/	-3%	0%
SMILES	TDP1 cell CPT	TDP1 inh	TDP1 cell noCPT	ClpP mod
CC1=C(c2ccc(C)c(C)c2)S(=O)(=O)N(Cc2ccc(C(=O)NCc3ccccc3F)cc2)C1=O	?	1%	?	14µM*
CCC(C)NC(=O)c1c(-c2ccccc2)c(-c2ccccc2)nn(C)c1=O (stereo not drawn)	-7%	2%	-4%	-1%
CCC(=O)Nc1ccc(Cl)c(NC(=S)NC(=O)COc2ccc(Cl)cc2)c1	-21%	5%	-31%	2%
COc1cccc(/C=N/NC(=O)c2cc(-c3cccn3C)n[nH]2)c1O	5.8µM*	11%	6.5µM*	-3%
NC(=O)N[C@@H](CCC(=O)O)C(=O)O	1%	/	-7%	/
CCCCCCN1C[C@@H](O)[C@H](n2cc(C3CC3)nn2)C[C@@H]1c1ccc(Cl)cc1	26µM*	/	?	3%
COc1cccc(Nc2nc(-c3sc(NC(=O)c4ccccc4)nc3C)cs2)c1	18µM*	8%	21µM*	-1%
Cc1ccccc1C(=O)N=c1sccn1C	-1%	4%	3.3µM*	-6%
Cc1ccccc1-c1ccc2c(c1)O[C@@H](CN(C)C(=O)Nc1ccc(C(F)(F)F)cc1)[C@H](C)CN([C@@H](C)CO)S2(=O)=O	21µM*	/	13µM*	2%
O=C(Nc1ccccc1)C1=C[C@@H](c2coc3ccccc3c2=O)C[C@@H](OCCCCO)O1	?	3%	9.2µM*	4%
Cc1ccc(OCC(=O)NNC(=O)C2CCN(c3ncnc4sc(C)c(C)c34)CC2)cc1	?	0%	?	/
Cc1cccc(CSc2nc(-c3cccc(C)c3)nc3c2Cc2c(CO)cnc(C)c2O3)c1	?	8%	?	-1%
Cc1cc(O)cc(O)c1-c1onc(C(F)(F)F)c1-c1cscn1	18µM*	5%	10µM*	1%
O=c1c2oc3ccccc3c2n(Cc2cccc(C(F)(F)F)c2)c(=O)n1Cc1ccc2c(c1)OCO2	?	3%	?	-9%
COC(=O)c1cc(S(=O)(=O)N2CCN(c3cccc(Cl)c3)CC2)c[nH]1	-26%	/	-29%	0%
CCc1ccc(NC(=O)C2CCCN(S(=O)(=O)c3ccc4c(c3)oc(=O)n4C)C2)cc1 (stereo not drawn)	-19%	1%	-27%	1%
CCOc1ccc(C(=S)N2CCCC2)cc1	-5%	7%	-5%	-2%
CC(=O)Nc1ncc([N+](=O)[O-])s1	-21%	4%	-12%	/
COc1ccc(NC(=O)Nc2nc3c(s2)CCCC3)cc1	?	2%	23µM*	2%

Compound activity from PubChem BioAssay.
